The list is not random: actives were taken first. Their share in the collection is about 17%.
HepG2 tox: kills HepG2 cells in TGF-b inhibitor counter-screen | 410,000 compounds, 0.76% hits | HepG2 CAGA-GFP viability, ATP luminescence, 18 h | Potency, µM (series often up to 46.1 µM), for the others: at the top dose activity change, negative = cytotoxicity, hits mostly cytotoxic
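HepG2 CAGA-GFP cells (1000/well, DMEM with 1% FBS) received compound, then TGF-beta at 500 pg/mL final, and were incubated 18 hours at 37 degrees C. Viability was read by CellTiter-Glo luminescence. Media-only wells were set as complete cell-killing and DMSO as no toxicity.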
HT1080NT lethal: kills 2HG-producing HT-1080-NT fibrosarcoma cells. Potency, µM (series often up to 46.1 µM), inactives show at the top dose activity, negative = less viability, actives largely listed as cytotoxic. HT-1080-NT fibrosarcoma viability, CellTiter-Glo ATP luminescence, 48 h. AID 686970. 360,000 compounds, 1.6% hits;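 further: NT is the 2HG producing partner of a matched IDH1 knockdown line; 0% = DMSO-treated cells and -100% = media-only wells without cells; nearly all actives have a fitted effect of over 55% in size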
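Toxicity toward the 2HG-producing NT line was scored as %Activity, normalised to DMSO and no-cell wells, from CellTiter-Glo luminescence after 48 hours' treatment.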
HT1080 IDH1KD tx: HT-1080 IDH1 knockdown cell toxicity (counter line) | HT-1080 IDH1 knockdown viability, ATP luminescence, 48 h | Potency, µM (top dose mostly 46.1 µM), for inactives: at the top dose activity, negative = toxicity, most hits filed as cytotoxic | 360,000 compounds, 2% hits | AID 686971;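 further: 0% = DMSO wells and -100% = cell-free medium wells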
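% activity derives from luminescence (CellTiter-Glo), normalised to DMSO and no-cell wells. HT-1080-IDH1KD cells, 750/well, had 48 h compound exposure at 37 °C.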
DT40 TDP1 CPT: DT40-hTDP1 cell growth loss with CPT; 420,000 compounds, 12% hits; AID 686979; chicken DT40 Tdp1-/-;hTDP1 cells + 20 nM CPT, ATP luminescence, 48 h; Potency, µM (doses to about 46.2 µM), inactives show at the top dose activity change, negative = growth inhibition, most hits filed as inhibitors; further: on the % scale 0 is the no-effect control and ±100 the full control effect; nearly all actives have a fitted effect of over 55% in size
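Cell growth measured by CellTiter-Glo luminescence after a minimum 48 h, 37 C compound exposure with 20 nM CPT in Tdp1-knockout DT40 cells stably expressing hTDP1, seeded 400/well; qHTS titration format.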
TGFb inhibitor: blocks TGF-b signaling. HepG2 CAGA-GFP TGF-b/SMAD3 reporter, GFP fluorescence, 18 h; TGF-beta stimulated, 500 pg/mL final. Potency, µM (highest dose often 46.1 µM), for inactives: at the highest dose activity, negative = inhibition, hits mostly inhibitors. 410,000 compounds, 1.2% hits. AID 588855; further: on the % scale 0 is the no-effect control and ±100 the full control effect; nearly all actives have a fitted effect of over 65% in size
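TGF-beta reporter screen: HEPG2 CAGA-GFP, 1% FBS, 500 pg/mL TGF-beta final, 18 h; per-cell GFP summed per well; curves fitted and categorized by class.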
TDP1 cell noCPT: qHTS for Inhibitors of human tyrosyl-DNA phosphodiesterase 1 (TDP1): qHTS in cells in absence of CPT. DT40 Tdp1-/- hTDP1 cells, no CPT, ATP luminescence, 48 h. Potency, µM (top dose mostly 46.2 µM), without a hit: at the top dose activity change, negative = growth inhibition, most hits filed as inhibitors. 420,000 compounds, 15% hits; further: on the % scale 0 is the no-effect control and ±100 the full control effect; nearly all actives have a fitted effect of over 55% in size
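Cells were dispensed at 400 per well, compounds added by pin tool, plates incubated ≥48 hr at 37 °C, then CellTiter-Glo added for 30 min at room temperature before luminescence reading. Line: DT40 Tdp1-/- complemented with hTDP1; camptothecin omitted.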
* marks the source's active call; other numbers are inactive results; ? = inconclusive; · = no result given; [ ] = remark or other dose. The call rests on the fitted dose curve; in most records, active means well fitted curve in the direction sought with a large enough effect; inconclusive means small, poorly fitted or top-dose-only effect, or another doubt; inactive means no such curve, though single readings can be large; an effect the other way counts as inactive or inconclusive. Potency means the concentration at half of the fitted maximal effect.

SMILES | HepG2 tox | HT1080NT lethal | HT1080 IDH1KD tx | DT40 TDP1 CPT | TGFb inhibitor | TDP1 cell noCPT
C=CCc1c(C)nc(-c2ccccc2)nc1N/N=C/c1ccccc1 | -48.6% | -1.4% | -0.5% | ? | ? | ?
COc1nc(C)nc(NC(=O)NS(=O)(=O)c2ccc(C)cc2)n1 | 2.8% | 18.4% | 6.8% | 4.7% | 0.6% | -1.5%
O=C1c2ccccc2NC(c2ccc3c(c2)OCO3)N1Cc1ccco1 (configuration not stated) | -16.8% | · | · | ? | -6.4% | ?
COc1ccccc1/C=C/C=N\N1CCN(Cc2ccccc2Cl)CC1 | -12.1% | 11.1% | 10.4% | ? | ? | 29.1µM*
O=Cc1ccc2[nH]ccc2c1 | -11.8% | · | · | 6.7% | -29.5% | -1.9%
O=C(NCc1ccncc1)[C@@H]1CCCN1C(=O)[C@H]1CCCN1C(=O)c1ccccc1 | · | 16.8% | -0.3% | -7.4% | · | -26.9%
CCOc1ccc(S(=O)(=O)n2nc(C)cc2C)c2ccccc12 | -9.3% | 6.6% | 4.0% | 23.1µM* | 0.7% | ?
CCOc1cc(N2CCOCC2)c(OCC)cc1NC(=O)COC(=O)CCc1c[nH]c2ccccc12 | -1.7% | 5.3% | 5.8% | -23.7% | -9.7% | ?
COc1ccc(Cc2nnc(NCCO)[nH]c2=O)cc1 | 18.1% | 2.7% | 5.7% | -1.1% | 11.2% | 19.8%
COc1ccc(Cc2c(C3CCCCC3)nc3ccc(Br)cn23)c(C)c1 | -32.6% | -17.3% | -22.3% | 16.4µM* | -18.8% | 23.1µM*
COc1ccccc1-c1ccc([C@@H]2C[C@H]3[C@@H](CN2)CON3C)cc1 | -1.4% | -4.5% | -3.3% | -19.3% | 14.1% | -30.0%
Cc1ccc(N2CCN(/N=C/c3ccncc3)CC2)cc1 | -17.6% | 18.5% | -0.4% | 20.6µM* | -12.4% | 18.4µM*
CCOC(=O)COc1ccc(S(=O)(=O)NCc2ccncc2)cc1 | -28.8% | ? | ? | ? | -30.9% | ?
O=C(C1=C[C@H](c2ccccc2)C[C@H](OCc2ccc(CO)cc2)O1)N1CCN(Cc2ccc3c(c2)OCO3)CC1 | 2.1% | -28.7% | -26.8% | ? | -20.4% | 20.6µM*
COc1ccc(-c2cc(C(C)=O)c(C)n2CCC(=O)NC2CCCCC2)cc1 | -10.0% | · | · | 23.1µM* | -24.4% | ?
CC(C)(C)c1nnc(NC(=O)Nc2ccc(Cl)cc2)s1 | 11.2% | -0.4% | 6.1% | ? | -18.3% | 16.4µM*
CCOc1cccc(C(=O)Nc2nc(-c3ccc(S(=O)(=O)N4CCOCC4)cc3)cs2)c1 | -2.1% | -5.0% | -16.6% | ? | -25.0% | ?
COc1ccc(Cn2cc(C(=O)c3ccc(C)c(C)c3)c(=O)c3ccccc32)cc1 | -18.2% | · | · | ? | ? | 16.4µM*
CCOC(=O)c1nnn(-c2ccc([N+](=O)[O-])cc2[N+](=O)[O-])c1C | 15.8µM* | ? | ? | 11.6µM* | 10µM* | 11.6µM*
O=C(CSc1nc2c(c(=O)[nH]1)CN(Cc1ccc(F)cc1)CC2)Nc1ccc(F)cc1 | -6.5% | 6.7% | 3.0% | 20.6µM* | 2.5% | 16.4µM*
COc1cc2nc(SCc3ccc(Cl)cc3)n3nc(CCn4nc(C)cc4C)nc3c2cc1OC | -1.0% | · | · | 20.9% | ? | -9.4%
CN(C)CC/C=C1\c2ccc(F)cc2Sc2cc(F)c(Cl)cc21 | 17.8µM* | ? | ? | ? | ? | ?
O=C(Nc1nc(-c2ccccn2)cs1)C1CCCC1 | -7.3% | -5.7% | -25.4% | 2.91µM* | -20.6% | 5.17µM*
CCOC(=O)C1(Cc2ccc(Cl)cc2)CCN(Cc2nccn2CC)CC1 | -25.8% | -4.8% | -20.4% | 20.6µM* | -6.7% | ?
Nc1nc2ccc(Cl)cc2cc1C(=O)NCCc1c[nH]c2ccccc12 | · | ? | ? | 8.2µM* | · | ?
SMILES | HepG2 tox | HT1080NT lethal | HT1080 IDH1KD tx | DT40 TDP1 CPT | TGFb inhibitor | TDP1 cell noCPT
CCOc1cc(/C=N/O)ccc1OCc1ccc(C)cc1 | -24.4% | ? | ? | ? | ? | 23.1µM*
Cc1ccc(NC(=O)Cn2c(=O)cc(-c3ccccc3)c3c(C)nn(C)c32)c(Cl)c1 | 13.2% | · | · | -27.3% | 18.5% | -14.8%
Cc1ccc(C)c(Cn2nnc3c(=O)[nH]c(C4CCN(C(=O)c5ccco5)CC4)nc32)c1 | -6.9% | -8.4% | -2.5% | 20.6µM* | 0.6% | ?
CCNC(=O)CC1SC(=Nc2cccc3ccccc23)N(C)C1=O (configuration not stated) | -15.9% | -12.8% | -12.3% | -20.2% | 3.0% | 7.2%
N#Cc1c(N2CCN(C(=O)c3ccco3)CC2)nc(-c2ccccc2)c2c1CCCC2 | -2.0% | ? | ? | 25.9µM* | ? | ?
COc1ccc2c(CC(=O)NNC(=O)c3ccc(O)cc3)coc2c1 | 3.2% | 1.3% | -0.7% | 30.7% | 7.8% | -13.8%
C/C(=N\NC(=O)c1cc(O)ccc1O)c1cccc(NC(=O)c2ccc(Cl)cc2)c1 | -8.0% | -1.9% | ? | ? | -15.7% | 18.4µM*
COC(=O)c1ccccc1NC(=O)Cn1nc(C)c2nn(-c3ccc(Cl)cc3)c(C)c2c1=O | -12.1% | · | · | 20.6µM* | 0.0% | 25.9µM*
N=c1c(S(=O)(=O)c2ccccc2)cc2c(=O)n3ccccc3nc2n1CC1CCCO1 (configuration not stated) | 8.6% | -3.8% | 12.5% | ? | 18.8% | ?
COc1ccccc1C1CC(=O)N(c2cccc(C(F)(F)F)c2)C2=C1C(=O)OC2 (configuration not stated) | -2.1% | · | · | 8.2µM* | -0.5% | ?
CCCC1C(=O)N(c2ccccc2)C1c1ccccc1 (configuration not stated) | -3.8% | -1.7% | 2.1% | 1.4% | -4.9% | -16.0%
O=C1NC(=Nc2ccccc2)S/C1=C/c1cccs1 | -1.4% | -4.2% | -6.7% | -16.9% | -7.7% | ?
COc1ccc(-n2nc(C)c3c(C(F)(F)F)cc(-c4cccnc4)nc32)cc1 | 0.6% | · | · | -18.1% | -25.4% | -23.3%
COc1ccccc1N/C(=N/S(=O)(=O)c1ccc(Cl)cc1)c1ccccc1 | -8.6% | 7.2% | -21.6% | -12.7% | 1.8% | ?
CCOc1cc(/C=N/NC(=O)c2ccncc2)cc(Cl)c1OS(C)(=O)=O | 14.2% | 0.6% | 1.9% | ? | ? | ?

Screening results: PubChem BioAssay, National Center for Advancing Translational Sciences (NCATS)
